Test [1] can be described thus: qHTS assay for small molecules that induce genotoxicity in human embryonic kidney cells expressing luciferase-tagged ATAD5 (AID 651632). Also: % is scaled to controls: 0 for no effect and ±100 for the full control effect; nearly all actives have a fitted effect of over 15% in size. In outline:
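Quantitative HTS in HEK293T expressing luciferase-tagged ATAD5, whose levels rise upon DNA damage. Exposure ran 16 hr at 37C and 5% CO2, with luminescence read 30 min after Amplite addition at room temperature.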

Test [2] in a line: qHTS assay for small molecule agonists of the p53 signaling pathway - cell viability (AID 651633; calls by dose curve;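 also: p53RE-bla HCT reporter cells with a stable beta-lactamase p53 reporter; series mostly up to about 83 µM; % is scaled to controls: 0 for no effect and ±100 for the full control effect; nearly all actives have a fitted effect of over 30% in size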). The essentials: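 Viability counter-read: CellTiter-Glo luminescence (30 min, room temperature) in the same p53RE-bla plates. These plates had been exposed to compounds for 16 h at 37 C.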
Test [3] can be described thus: qHTS assay for small molecules that induce genotoxicity in human embryonic kidney cells expressing luciferase-tagged ATAD5 - cell viability (AID 651634; calls by dose curve; also: % is scaled to controls: 0 for no effect and ±100 for the full control effect; nearly all actives have a fitted effect of over 25% in size). In outline:
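After 15.5 hr incubation with compound at 37C, 5% CO2, HEK293T ATAD5-luciferase cells received CellTiter-Fluor reagent; fluorescence intensity was quantified following 30 min at 37C.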

Test [4] is described as follows: qHTS assay for small molecule disruptors of the mitochondrial membrane potential (AID 720635). Also: potency is read from the fitted curve at half-maximal effect. The essentials:
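Mitochondrial membrane potential tracked with Mito-MPS dye, red aggregates (ex 540/em 590 nm) against green monomers (ex 490/em 535 nm). Compound treatment 1 hr at 37C, dye 30 min in HepG2.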

Test [5] can be described thus: qHTS assay to test for compound auto fluorescence at 590 nm (red) in HepG2 cells (AID 720674). Also: % is scaled to controls: 0 for no effect and ±100 for the full control effect. The essentials: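 We screened compounds on adherent HepG2 cells, incubating them for an hour at 37 C in 5% CO2 before reading emission at 590 nm under 540 nm excitation; values reflect equivalence to Rose Bengal sodium fluorescence.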
Test [6] in a line: qHTS assay to test for compound auto fluorescence at 460 nm (blue) in HEK293 cells (AID 720678). Also: % is scaled to controls: 0 for no effect and ±100 for the full control effect. In outline:
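HEK293 cells (2,000/well, medium with 10% dialyzed FBS) attached 4-5 hr, then exposed to compound overnight at 37C, 5% CO2. Blue fluorescence read at 405/460 nm, with triamterene as reference fluorophore.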
Background: In qHTS, concentration-response curves come from the screen itself.

Test [7] in a line: qHTS assay to test for compound auto fluorescence at 590 nm (red) in HEK293 cells (AID 720679). Also: % is scaled to controls: 0 for no effect and ±100 for the full control effect. The essentials:
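HEK293 cells (2,000/well, 10% dialyzed FBS) attached 4-5 hr, then dosed with compound or DMSO and incubated overnight at 37C, 5% CO2. Red fluorescence read at 540/590 nm, Rose Bengal sodium as reference fluorophore.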

A short description of test [8]: qHTS assay to test for compound auto fluorescence at 535 nm (green) in HEK293 cells (AID 720680). Also: % is scaled to controls: 0 for no effect and ±100 for the full control effect.
Test [9] can be described thus: qHTS assay to test for compound auto fluorescence at 460 nm (blue) in HEK293 cell free culture (AID 720681). Also: % is scaled to controls: 0 for no effect and ±100 for the full control effect. In outline:
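Blue fluorescence (Ex 405/Em 460 nm, triamterene-equivalent) was read immediately after pin transfer of compound or DMSO into medium (DMEM, 10% FBS) without cells.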

The nature of test [10]: qHTS assay to test for compound auto fluorescence at 535 nm (green) in HEK293 cell free culture (AID 720682). Also: % is scaled to controls: 0 for no effect and ±100 for the full control effect. In outline:
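DMEM + 10% FBS, cell-free; cpd or DMSO pinned in; Ex485/Em535 read; output as fluorescein-equivalent signal.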

Test [11] is described as follows: qHTS assay to test for compound auto fluorescence at 590 nm (red) in HepG2 cell free culture (AID 720684). Also: % is scaled to controls: 0 for no effect and ±100 for the full control effect. In outline:
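Cell-free; medium MEM + 10% FBS; compound or DMSO added by pintool; read Ex 540/Em 590 nm; Rose Bengal sodium as red reference fluorophore.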

Test [12] in a line: qHTS assay to test for compound auto fluorescence at 460 nm (blue) in HepG2 cell free culture (AID 720685). Also: % is scaled to controls: 0 for no effect and ±100 for the full control effect. The essentials:
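Cell-free plates of MEM plus 10% FBS received 23 nL compound or DMSO vehicle; blue-channel (405/460 nm) intensity scored against triamterene as reference fluorophore.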

A short description of test [13]: qHTS assay to test for compound auto fluorescence at 535 nm (green) in HepG2 cell free culture (AID 720686). Also: % is scaled to controls: 0 for no effect and ±100 for the full control effect.
Test [14] is described as follows: qHTS assay to test for compound auto fluorescence at 460 nm (blue) in HepG2 cells (AID 720687). Also: % is scaled to controls: 0 for no effect and ±100 for the full control effect. In outline:
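Blue-channel autofluorescence (Ex/Em 405/460 nm, triamterene-equivalent) was measured after 1 hr compound exposure at 37 C, 5% CO2. Cells were HepG2, plated overnight at 37 C in MEM plus 10% FBS.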

Test [15] concerns the target Glucocorticoid receptor (Homo sapiens) (UniProt P04150). In words: qHTS assay to identify small molecule agonists of the glucocorticoid receptor (GR) signaling pathway (AID 720691; active = well fitted activation curve with a large enough effect in the signal ratio in the repeat runs, not every such curve was filed as active; the % refers to the signal ratio; also: potency is read from the fitted curve at half-maximal effect). In outline:
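Cells: GR-bla HeLa, endogenous GR with stably integrated GRE-beta-lactamase reporter. Treatment 18 h, 37 C, compounds delivered in DMSO. Detection via LiveBLAzer B/G FRET substrate, 2 h RT, fluorescence intensity.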

Test [16] in a line: qHTS assay for small molecule disruptors of the mitochondrial membrane potential - cell viability (AID 720634; calls by dose curve;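 also: human HepG2 liver cancer cells; series mostly up to about 83 µM; % is scaled to controls: 0 for no effect and ±100 for the full control effect; nearly all actives have a fitted effect of over 20% in size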). The essentials:
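ATP-based luminescent viability readout (CellTiter-Glo, 30 min, room temperature) in HepG2 cells multiplexed with the m-MPI membrane potential dye; compound exposure lasted 1 hr at 37 C.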

Test [17] is described as follows: qHTS assay to test for compound auto fluorescence at 590 nm (red) in HEK293 cell free culture (AID 720683). Also: % is scaled to controls: 0 for no effect and ±100 for the full control effect. In outline:
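Red-channel autofluorescence of compounds in culture medium (DMEM, 10% FBS), no cells, measured at 540/590 nm. Rose Bengal sodium is the reference fluorophore for equivalence.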

In test [18] the target is Glucocorticoid receptor (Homo sapiens) (UniProt P04150). Nature of the test: qHTS assay to identify small molecule antagonists of the glucocorticoid receptor (GR) signaling pathway (AID 720692; active = well fitted inhibition curve with a large enough effect in the signal ratio in the repeat runs, not every such curve was filed as active; the % refers to the signal ratio; also: potency is read from the fitted curve at half-maximal effect). In outline:
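Quantitative HTS in antagonist format: HeLa cells expressing endogenous GR and a stably integrated GRE-bla reporter, stimulated with 5 nM dexamethasone (final) alongside test compounds for 18 h.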

The nature of test [19]: qHTS assay to test for compound auto fluorescence at 535 nm (green) in HepG2 cells (AID 720675). Also: % is scaled to controls: 0 for no effect and ±100 for the full control effect.

Values without a mark were called inactive. Inconclusive results are not listed. The source made the active and inactive calls. Unless noted, calls follow the shape of the dose curve; as a rule, active = well fitted curve in the direction sought with a large enough effect in the repeat runs; inconclusive = weak or mixed curves; inactive = no such curve, though single readings can be large; an effect the other way counts as inactive or inconclusive.

Sequence of Glucocorticoid receptor (Homo sapiens) (P04150 whole entry, looked up): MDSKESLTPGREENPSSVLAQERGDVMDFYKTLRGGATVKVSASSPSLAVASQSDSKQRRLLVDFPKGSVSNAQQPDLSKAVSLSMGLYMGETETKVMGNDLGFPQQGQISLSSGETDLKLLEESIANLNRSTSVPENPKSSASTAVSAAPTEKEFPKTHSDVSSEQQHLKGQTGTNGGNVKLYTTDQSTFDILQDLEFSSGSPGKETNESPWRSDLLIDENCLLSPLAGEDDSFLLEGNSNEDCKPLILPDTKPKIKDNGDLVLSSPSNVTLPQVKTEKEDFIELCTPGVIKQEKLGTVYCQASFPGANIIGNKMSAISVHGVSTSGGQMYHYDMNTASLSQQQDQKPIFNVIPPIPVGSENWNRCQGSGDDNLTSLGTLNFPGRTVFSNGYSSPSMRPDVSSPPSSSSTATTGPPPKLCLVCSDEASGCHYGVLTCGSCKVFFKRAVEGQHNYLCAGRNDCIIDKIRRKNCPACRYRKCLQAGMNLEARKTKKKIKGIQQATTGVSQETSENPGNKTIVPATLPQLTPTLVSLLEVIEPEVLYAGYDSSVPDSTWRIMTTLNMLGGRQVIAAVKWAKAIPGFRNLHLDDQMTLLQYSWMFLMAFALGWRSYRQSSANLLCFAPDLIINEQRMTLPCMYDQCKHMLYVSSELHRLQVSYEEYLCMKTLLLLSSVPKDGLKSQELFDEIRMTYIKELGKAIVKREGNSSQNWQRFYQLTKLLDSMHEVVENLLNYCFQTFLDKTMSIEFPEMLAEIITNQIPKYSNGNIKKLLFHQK

Regarding `O=C(c1ccc(O)cc1)c1ccc(Cl)cc1`, the Potency entry in test [1], in [2], in test [3], in test [6], in test [9] and in test [12] was “inactive” in each case. Further, the Potency entry in test [14] and in test [15] was “inactive” in each case. In addition, in test [4], the Potency was 15.7 µM (active). In addition, the compound was classed as inactive in [5], in [7], in test [8], in test [10], in test [11] and in [13].

Turning to `CC(=O)[C@H]1CC[C@H]2[C@@H]3C=CC4=CC(=O)CC[C@@]4(C)[C@@H]3CC[C@]12C`, the Potency result in test [1], in [2], in test [3] and in [16] was “inactive” each time. Further, the fluorescence, relative to Rose Bengal in test [5] is -0.279% [at 18.6 µM]. In [6], the fluorescence, % of triamterene is -0.137% [at 18.6 µM]. The fluorescence, % of fluorescent control in test [7] was -0.3% [at 18.6 µM]; in test [9] it was -0.214% [at 18.6 µM]; in [17] it was -0.0895% [at 18.6 µM]; in test [12] it was -0.0065% [at 18.6 µM]; in test [14], 0.0499% [at 18.6 µM]. Moreover, the activity change in test [10] was -0.278% [at 18.6 µM]. For the same compound, the fluorescence, % of Rose Bengal in [11] is -0.458% [at 18.6 µM]. Moreover, in [13], the fluorescence, % of fluorescein control was -0.0891% [at 18.6 µM]. For the same compound, the Potency in [15] is 0.7 nM (active); in test [18], 1.82 µM (active).

Turning to `NC(=O)Cn1c(=O)cc(CCN2CCN(c3nccc4sccc34)CC2)c2ccc(F)cc21`, the Potency entry in test [1], in test [2], in [3], in test [16], in test [6] and in test [12] was “inactive” in each case. The Potency entry in test [14], in test [15] and in test [18] was “inactive” each time. Besides, the compound was classed as inactive in test [5], in [19], in [7], in test [8], in test [10] and in [17]. The result in test [13] was inactive.

As to `CCCCN(CCCC)C(=S)SSC(=S)N(CCCC)CCCC`, the Potency entry in test [1], in test [2], in [6], in [9], in [12] and in test [14] was “inactive” in each case. Besides, the compound was called inactive in test [5], in [19], in test [7], in [8], in test [10] and in test [17]. The call in test [11] and in test [13] was inactive.

Consider `N#C/C(=C1/SC[C@@H](c2ccc(Cl)cc2Cl)S1)n1ccnc1`, for which the Potency entry in test [1], in test [2], in test [3], in test [6], in [9] and in test [12] was “inactive” in each case. Besides, the Potency result in [14] and in [15] was “inactive” throughout. Also, in test [4], the Potency was 26.6 µM (active). For the same compound, the outcome in [5], in test [19], in [7], in test [10], in test [17] and in [11] was inactive. The compound was called inactive in [13].

For `C[C@@H]1C[C@H]2[C@@H]3CCC4=CC(=O)C=C[C@]4(C)[C@@]3(F)[C@@H](O)C[C@]2(C)[C@@]1(O)C(=O)CO`, the Potency result in test [1], in test [2], in test [3], in test [16], in [6] and in [9] was “inactive” each time. In addition, the Potency entry in test [12] and in test [14] was “inactive” throughout. The compound was classed as inactive in test [5], in test [7], in [8], in test [10], in test [11] and in test [13].

As to `CCCCCCCCCCOS(=O)(=O)O`, the Potency entry in test [1], in test [2], in test [3], in test [16], in [6] and in [9] was “inactive” throughout. The Potency result in [12] and in test [14] was “inactive” throughout. Also, the compound was called inactive in test [5], in [19], in test [7], in test [8], in [10] and in test [13].

As to `COCc1c(C(C)C)nc(C(C)C)c(/C=C/[C@@H](O)C[C@@H](O)CC(=O)O)c1-c1ccc(F)cc1`, the Potency entry in test [1], in test [2], in test [3], in test [6], in test [12] and in test [14] was “inactive” in each case. The outcome in test [5], in [19], in [7], in [8], in test [10] and in test [17] was inactive. For the same compound, the result in test [11] and in test [13] was inactive. Further, the Potency in [18] was 3.38 µM (active).

(Values after PubChem BioAssay (Tox21).)
